Assay outcomes from PubChem.
HP1b chromo inh – blocks HP1-beta chromodomain binding to methylated histone tails; P83916; AlphaScreen HP1-beta / biotin-H3K9me3 peptide binding; Potency, µM (highest dose often 114 µM), for inactives: at the highest dose activity change, negative = inhibition, usual class: inhibitors; 390,000 compounds, 0.56% hits; AID 540317; note: nearly all actives have a fitted effect of over 70% in size
Target sequence (P83916 whole entry, looked up): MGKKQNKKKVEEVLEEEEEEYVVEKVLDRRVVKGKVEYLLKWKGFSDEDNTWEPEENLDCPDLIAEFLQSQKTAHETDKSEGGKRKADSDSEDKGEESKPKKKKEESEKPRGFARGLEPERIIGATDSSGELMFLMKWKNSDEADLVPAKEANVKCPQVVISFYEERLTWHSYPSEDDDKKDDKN
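AlphaScreen: HP1-beta (50 nM) preformed 30 min with biotin-H3(1-18)K9me3 peptide (50 nM) in PBS pH 7.4, 0.01% Tween-20. Compound added for 30 min at RT, then streptavidin donor/nickel chelate acceptor beads (10 ug/mL) for 30 min.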
BAZ2B block – BAZ2B (human) inhibition; Q9UIF8; AlphaScreen BAZ2B-H3K14Ac peptide displacement; Potency, µM (doses to about 114 µM), for the others: at the highest dose activity change, negative = inhibition, usual class: inhibitors; 360,000 compounds, 4.4% hits; note: % is set by controls: 0 for no effect and ±100 for the full control effect; nearly all actives have a fitted effect of over 60% in size
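Complex of BAZ2B and biotin-H3K14Ac (50 nM apiece) forms over 30 min at RT, then faces library compounds up to 110 uM for another 30 min; AlphaScreen beads added, 20 min dark incubation, luminescence read.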
JMJD2A Tudor inh – inhibitors of human JMJD2A Tudor domain | Potency, µM (series often up to 114 µM), without a hit: at the highest dose activity change, negative = inhibition, hits mostly inhibitors | AlphaScreen JMJD2A-Tudor / H3K4me3 peptide binding | 390,000 compounds, 4.4% hits; note: % is set by controls: 0 for no effect and ±100 for the full control effect; nearly all actives have a fitted effect of over 50% in size
G9a inh – G9a (human) methyltransferase inhibition; G9a H3K9 monomethylation, AlphaScreen, 2 h; Potency, µM (doses to about 102 µM), inactives show at the highest dose activity, negative = inhibition, hits mostly inhibitors; 350,000 compounds, 8.8% hits; AID 504332; note: % is set by controls: 0 for no effect and ±100 for the full control effect; nearly all actives have a fitted effect of over 75% in size
Target sequence (Q96KQ7 913-1193 limits assumed): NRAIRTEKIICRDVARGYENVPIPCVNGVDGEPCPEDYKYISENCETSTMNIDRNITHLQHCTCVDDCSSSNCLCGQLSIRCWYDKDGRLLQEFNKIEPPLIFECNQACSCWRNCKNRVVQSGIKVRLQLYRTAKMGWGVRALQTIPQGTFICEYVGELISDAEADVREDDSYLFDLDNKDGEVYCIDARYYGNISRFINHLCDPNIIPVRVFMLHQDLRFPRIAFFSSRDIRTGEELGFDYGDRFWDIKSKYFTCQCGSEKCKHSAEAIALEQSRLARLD
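G9a (20 nM) was preincubated 15 min with compound, then reacted 2 h at room temperature with 500 nM biotin-H3K9 peptide and 20 µM SAM. Monomethyl-H3K9 detected by AlphaScreen using anti-H3K9me1 antibody.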
Sfp PPTase inh – inhibitors of Bacillus subtilis Sfp phosphopantetheinyl transferase. Q9F4F7. Biochemical Sfp PPTase activity, qHTS. Potency, µM, for the others: largest response in the series, negative = inhibition, hits mostly inhibitors. 310,000 compounds, 3.5% hits. AID 1490;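 note: the enzyme is Sfp with the accession as filed and its product quenches rhodamine fluorescence; 0% = enzyme reaction without inhibitor and -100% = no enzyme wells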
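Buffer: 50 mM Hepes-Na pH 7.6, 10 mM MgCl2, 0.01% Nonidet P-40, 0.01% BSA. Enzyme 15 nM, pre-exposed to compound 15 min; substrates then added and fluorescence change tracked over 30 min.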
L3MBTL1 block – blocks human L3MBTL1. Q9Y468. Potency, µM (titrated, usually from 57.1 µM), inactives show at the highest dose activity, negative = inhibition, hits mostly inhibitors. 230,000 compounds, 0.66% hits. AlphaScreen L3MBTL1–H3K9me1 peptide binding. AID 485360; note: % is set by controls: 0 for no effect and ±100 for the full control effect; nearly all actives have a fitted effect of over 60% in size
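First, the protein-peptide complex forms for 30 min at room temperature (L3MBTL1 50 nM, biotinylated H3K9me1 peptide 75 nM). Next, compounds are pin-transferred and incubated 30 min. Finally, AlphaScreen beads are added and read after 30 min.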
* = called active by the depositor; u = inconclusive; x = no result given; [ ] = dose if it differs, or a comment. Sampled rows, rich in hits. Any-hit rate of the full collection: about 12%. Calls come from the whole dose curve; as a rule, active = well fitted curve in the direction sought with a large enough effect; inconclusive = small, poorly fitted or top-dose-only effect, or another doubt; inactive = no such curve, though single readings can be large; an effect the other way counts as inactive or inconclusive. Potency is the fitted concentration of half-maximal effect.

SMILES | HP1b chromo inh | BAZ2B block | JMJD2A Tudor inh | G9a inh | Sfp PPTase inh | L3MBTL1 block
O=C(O)CCCC(=O)Nc1ccc(N=Nc2ccccc2)cc1 | 20% | -6% | -29% | -29% | 3% | x
COC(=O)c1cc(NC(=O)Cn2ncc3c([nH]c4ccccc43)c2=O)cc(C(=O)OC)c1 | 10% | 1% | -9% | 3%[59 µM] | x | x
COc1cc2c(cc1OC)n(CC(=O)NC1CCCCCC1)n1c(C)cc(=O)nc21 | -14% | -14% | 50µM* | 23% | 3% | x
CCOc1ccc(NC(=O)COC(=O)c2cc(=O)c3ccccc3o2)cc1 | 48% | 10% | -5% | 20µM* | x | 4%
COc1ccc(CNCc2c(C(=O)O)c(C)n(Cc3ccc(Cl)cc3)c2C)c(OC)c1 | 21% | -22% | -23% | -4%[59 µM] | x | x
Cc1nc2ccccn2c1C(=O)N=Nc1c(O)[nH]c2ccccc12 | 38% | 2% | 11% | -8%[59 µM] | -18% | -8%
COc1ccc(NC(=O)c2cc(-c3ccccc3)nc3c2cnn3C(C)C)cc1 | u | -3% | 79µM* | 22%[2.33 µM] | x | 6%
Cc1ccc(C)c(NC(=O)n2ncc3cc(Cl)ccc32)c1 | 36% | -21% | -3% | -26%[59 µM] | x | x
FC(F)(F)c1ccc(CN2CCN(Cc3ccco3)CC2)cc1 | 19% | -1% | -7% | 50µM* | -4% | 0%
Cc1ccc(S(=O)(=O)Nc2cc(C)c(O)cc2C)cc1 | 23% | -21% | -16% | 50µM* | 0% | 1%
CS(=O)(=O)c1ccccc1-c1nnc(NC(=O)Cc2ccccc2)o1 | 8% | 25µM* | 79µM* | u | -13% | x
O=[N+]([O-])c1cc(Cc2ccccc2)cc(C=Nc2ccc(N3CCOCC3)cc2)c1O | u | 40µM* | 56µM* | -14%[59 µM] | -17% | -13%
CCn1ccnc1CN(C)C(=O)c1cc(COc2ccc(OC)c3ccccc23)on1 | u | 1% | 50µM* | 93% | -12% | x
COc1ccc(OC)c(C(c2c(O)nc(SC)[nH]c2=O)c2c(O)nc(SC)[nH]c2=O)c1 | 23% | -2% | -14% | 50µM* | u | -3%
Cc1nn(Cc2ccc(C(=O)NC(C)(C)C)o2)c(C)c1Br | 45% | -5% | -5% | u | 56µM* | 5%
Cc1[nH]c2ccccc2c1C(c1ccncc1)N1CCC(C)CC1 (stereo unspecified) | -12% | -11% | u | 28µM* | -4% | 6%
COc1ccccc1Nc1nc(-c2ccccc2)c(CC(=O)O)s1 | 24% | -25% | -14% | u | x | x
O=C(CSc1n[nH]c(-c2cc(Cl)ccc2Cl)n1)NCCN1C(=O)CSC1=O | 21% | -1% | -19% | 8%[59 µM] | 13% | 4%
Fc1ccccc1CN1CCCCCCC1 | u | 50µM* | 4µM* | -50%[12.7 µM] | 56µM* | x
CCOc1ccccc1CNC(=O)CCc1cn(C)c2ccccc12 | 18% | u | u | -19% | -2% | x
O=[N+]([O-])c1cccnc1Oc1ccc(OCc2ccccc2)cc1 | 13% | -16% | -25% | 5% | 15% | x
COc1ccc(C2N=C(Nc3nc4ccccc4o3)NC3=C2C(=O)CC(C)(C)C3)cc1 (stereo unspecified) | 13%[57 µM] | x | -8%[57.1 µM] | x | x | x
CNC(=S)Nc1cccc(S(=O)(=O)NC2=NCCC2)c1 | 23% | x | -1% | 50µM* | -22% | x
O=C(O)c1ccccc1N=Nc1ccc(O)cc1 | 23% | x | u | x | x | x
O=C1CCCc2cc(S(=O)(=O)NCC3CCC(C(=O)NCc4ccc(F)cc4)CC3)ccc2N1 (stereo unspecified) | 22% | -8% | -17% | -7%[59 µM] | x | x
SMILES | HP1b chromo inh | BAZ2B block | JMJD2A Tudor inh | G9a inh | Sfp PPTase inh | L3MBTL1 block
Nc1ccc(O)cc1C(=O)OCC(=O)c1ccc(C2CCCCC2)cc1 | u | 40µM* | u | 45µM* | -20% | -15%
COC(=O)c1ccc(N=Nc2ccccc2)cc1 | u | 13µM* | u | 40µM* | 11% | u
O=C(NC(=S)NCCO)c1sc2ccccc2c1Cl | 38% | u | -8% | 25µM* | u | 26%[11.4 µM]
Cc1occc1-c1nnc(SCC(=O)N2CCCCC2)n1C | 17% | -5% | -8% | -7% | x | 8%
COc1ccc(-c2csc3ncnc(Nc4ccc(OC)cc4OC)c23)cc1 | -15% | -29% | -30% | -39%[59 µM] | x | x
COc1cccc2[nH]c(C(=O)NCc3ccccc3)cc12 | -4% | -6% | -33% | 2% | 4% | x
COc1ccc(C(=O)NCc2nnc(SCC(=O)Nc3ccccc3)n2-c2ccccc2)cc1 | 42% | 0%[57.1 µM] | -11% | -16%[59 µM] | x | x
CC(=O)c1cccc(OCc2cc(C(=O)N(C)CCc3ccccn3)no2)c1 | 43% | 4% | -14% | 80% | 8% | x
Cc1nc2ccccc2n1CCc1nc2c3ccccc3nc(SCc3cccc(F)c3)n2n1 | 37% | 1% | -8% | 0%[59 µM] | x | x
CCCCNC(=O)c1c(CSc2ccccc2)noc1C(=O)NCc1ccccc1 | 63% | 24% | 17% | 41%[59 µM] | 8% | x
O=C(CCc1ccccc1)NNC(=O)c1ccc(Cl)cc1 | 36% | 8% | -2% | x | 1% | -1%
COc1ccc(C2/C(=C(/O)c3ccc(C)cc3)C(=O)C(=O)N2c2ccccn2)cc1 (stereo unspecified) | 3% | -13% | -22% | 45µM* | 7% | x
CCOc1ccc(NC(=O)CN2CCN(C3CCCCC3)C(=O)C2=O)cc1 | 0% | -6% | -19% | -5%[59 µM] | x | x
CCOC(=O)N1CCN(C(=O)C2CCN(C(=O)Nc3ccccc3)CC2)CC1 | 28% | x | -11% | x | x | 5%
Cc1ccc(S(=O)(=O)N(C)C)cc1NC(=O)C(C)OC(=O)C1CCCC1 (stereo unspecified) | 35% | 10% | -1% | 16%[2.33 µM] | x | 15%
CCC(C)NS(=O)(=O)c1ccc(S(=O)(=O)N2CCCC3(CCCCC3)C2)cc1 (stereo unspecified) | 7% | 6% | -18% | u | 14% | x
N#Cc1ccccc1NC(=O)C(=O)NCCc1csc(-c2ccc(F)cc2)n1 | 21%[57 µM] | 14% | -12% | 16%[12.7 µM] | x | 1%
CC1(C)C2CCC1(C)C(NC(=O)COC(=O)c1ccc(S(C)(=O)=O)c([N+](=O)[O-])c1)C2 (stereo unspecified) | 14% | x | -7% | x | x | x
